From article PMC12529666, “Dysregulation of AGO2-miRNA dynamics underlies the AGO2-associated Lessel–Kreienkamp syndrome” come the findings set out here.

Changes are numbered by the printed parent chain.

First the molecules themselves.
B1: ACGTCCCA (ssRNA)
RNA 1: GAGUUCUACAGUCCGACGAUCCCAACACGUCCCACACCUGGAAUUCUCGGGUGCCAA
RNA 2: UGGAGUGUGACAAUGGUGUUUG
DNA 1: GATCGTCGGACTGTAGAACTC
DNA 2: TTGGCACCCGAGAATTCCA
modifications: constant regions annealed to DNA blockers; guide miR-122 5' phosphate
B2: GCGCTCCA (ssRNA)
RNA 1: B1 RNA 1 with A27G, U30C, C31U
RNA 2: UGGAGUGUGACAAUGGUGUUUG
DNA 1: GATCGTCGGACTGTAGAACTC
DNA 2: TTGGCACCCGAGAATTCCA
modifications: constant regions annealed to DNA blockers; guide miR-122 5' phosphate
B3: ATATTCCA (ssRNA)
RNA 1: B1 RNA 1 with C28U, G29A, C31U
RNA 2: UGGAGUGUGACAAUGGUGUUUG
DNA 1: GATCGTCGGACTGTAGAACTC
DNA 2: TTGGCACCCGAGAATTCCA
modifications: constant regions annealed to DNA blockers; guide miR-122 5' phosphate
B4: GCACCTTA (ssRNA)
RNA 1: B1 RNA 1 with A27G, G29A, U30C, C32U, C33U
RNA 2: UGGAGUGUGACAAUGGUGUUUG
DNA 1: GATCGTCGGACTGTAGAACTC
DNA 2: TTGGCACCCGAGAATTCCA
modifications: constant regions annealed to DNA blockers; guide miR-122 5' phosphate
B5: GTGTCCCA (ssRNA)
RNA 1: B1 RNA 1 with A27G, C28U
RNA 2: UGGAGUGUGACAAUGGUGUUUG
DNA 1: GATCGTCGGACTGTAGAACTC
DNA 2: TTGGCACCCGAGAATTCCA
modifications: constant regions annealed to DNA blockers; guide miR-122 5' phosphate
B6: GCGTCCCA (ssRNA)
RNA 1: B1 RNA 1 with A27G
RNA 2: UGGAGUGUGACAAUGGUGUUUG
DNA 1: GATCGTCGGACTGTAGAACTC
DNA 2: TTGGCACCCGAGAATTCCA
modifications: constant regions annealed to DNA blockers; guide miR-122 5' phosphate
B7: GTGCTTCG (ssRNA)
RNA 1: B1 RNA 1 with A27G, C28U, U30C, C31U, C32U, A34G
RNA 2: UGGAGUGUGACAAUGGUGUUUG
DNA 1: GATCGTCGGACTGTAGAACTC
DNA 2: TTGGCACCCGAGAATTCCA
modifications: constant regions annealed to DNA blockers; guide miR-122 5' phosphate
B8: ATGTCTTA (ssRNA)
RNA 1: B1 RNA 1 with C28U, C32U, C33U
RNA 2: UGGAGUGUGACAAUGGUGUUUG
DNA 1: GATCGTCGGACTGTAGAACTC
DNA 2: TTGGCACCCGAGAATTCCA
modifications: constant regions annealed to DNA blockers; guide miR-122 5' phosphate
B9: GCACCCCG (ssRNA)
RNA 1: B1 RNA 1 with A27G, G29A, U30C, A34G
RNA 2: UGGAGUGUGACAAUGGUGUUUG
DNA 1: GATCGTCGGACTGTAGAACTC
DNA 2: TTGGCACCCGAGAATTCCA
modifications: constant regions annealed to DNA blockers; guide miR-122 5' phosphate
B10: GCGCTCCG (ssRNA)
RNA 1: B1 RNA 1 with A27G, U30C, C31U, A34G
RNA 2: UGGAGUGUGACAAUGGUGUUUG
DNA 1: GATCGTCGGACTGTAGAACTC
DNA 2: TTGGCACCCGAGAATTCCA
modifications: constant regions annealed to DNA blockers; guide miR-122 5' phosphate
B11: ACACCTTA (ssRNA)
RNA 1: B1 RNA 1 with G29A, U30C, C32U, C33U
RNA 2: UGGAGUGUGACAAUGGUGUUUG
DNA 1: GATCGTCGGACTGTAGAACTC
DNA 2: TTGGCACCCGAGAATTCCA
modifications: constant regions annealed to DNA blockers; guide miR-122 5' phosphate
B12: ACACCCCG (ssRNA)
RNA 1: B1 RNA 1 with G29A, U30C, A34G
RNA 2: UGGAGUGUGACAAUGGUGUUUG
DNA 1: GATCGTCGGACTGTAGAACTC
DNA 2: TTGGCACCCGAGAATTCCA
modifications: constant regions annealed to DNA blockers; guide miR-122 5' phosphate
B13: GTACCTCA (ssRNA)
RNA 1: B1 RNA 1 with A27G, C28U, G29A, U30C, C32U
RNA 2: UGGAGUGUGACAAUGGUGUUUG
DNA 1: GATCGTCGGACTGTAGAACTC
DNA 2: TTGGCACCCGAGAATTCCA
modifications: constant regions annealed to DNA blockers; guide miR-122 5' phosphate
B14: GCGTTTCA (ssRNA)
RNA 1: B1 RNA 1 with A27G, C31U, C32U
RNA 2: UGGAGUGUGACAAUGGUGUUUG
DNA 1: GATCGTCGGACTGTAGAACTC
DNA 2: TTGGCACCCGAGAATTCCA
modifications: constant regions annealed to DNA blockers; guide miR-122 5' phosphate
B15: ACATTTTA (ssRNA)
RNA 1: B1 RNA 1 with G29A, C31U, C32U, C33U
RNA 2: UGGAGUGUGACAAUGGUGUUUG
DNA 1: GATCGTCGGACTGTAGAACTC
DNA 2: TTGGCACCCGAGAATTCCA
modifications: constant regions annealed to DNA blockers; guide miR-122 5' phosphate
B16: GTGCCTTA (ssRNA)
RNA 1: B1 RNA 1 with A27G, C28U, U30C, C32U, C33U
RNA 2: UGGAGUGUGACAAUGGUGUUUG
DNA 1: GATCGTCGGACTGTAGAACTC
DNA 2: TTGGCACCCGAGAATTCCA
modifications: constant regions annealed to DNA blockers; guide miR-122 5' phosphate
B17: GCGCCTCA (ssRNA)
RNA 1: B1 RNA 1 with A27G, U30C, C32U
RNA 2: UGGAGUGUGACAAUGGUGUUUG
DNA 1: GATCGTCGGACTGTAGAACTC
DNA 2: TTGGCACCCGAGAATTCCA
modifications: constant regions annealed to DNA blockers; guide miR-122 5' phosphate
B18: ACGTTCCA (ssRNA)
RNA 1: B1 RNA 1 with C31U
RNA 2: UGGAGUGUGACAAUGGUGUUUG
DNA 1: GATCGTCGGACTGTAGAACTC
DNA 2: TTGGCACCCGAGAATTCCA
modifications: constant regions annealed to DNA blockers; guide miR-122 5' phosphate
B19: GCGCCTTA (ssRNA)
RNA 1: B1 RNA 1 with A27G, U30C, C32U, C33U
RNA 2: UGGAGUGUGACAAUGGUGUUUG
DNA 1: GATCGTCGGACTGTAGAACTC
DNA 2: TTGGCACCCGAGAATTCCA
modifications: constant regions annealed to DNA blockers; guide miR-122 5' phosphate

Chain of AGO2 WT (phosphosite mutant background) (Q9UKV8 whole entry S387D/S824A/S828D/S831D/S834A): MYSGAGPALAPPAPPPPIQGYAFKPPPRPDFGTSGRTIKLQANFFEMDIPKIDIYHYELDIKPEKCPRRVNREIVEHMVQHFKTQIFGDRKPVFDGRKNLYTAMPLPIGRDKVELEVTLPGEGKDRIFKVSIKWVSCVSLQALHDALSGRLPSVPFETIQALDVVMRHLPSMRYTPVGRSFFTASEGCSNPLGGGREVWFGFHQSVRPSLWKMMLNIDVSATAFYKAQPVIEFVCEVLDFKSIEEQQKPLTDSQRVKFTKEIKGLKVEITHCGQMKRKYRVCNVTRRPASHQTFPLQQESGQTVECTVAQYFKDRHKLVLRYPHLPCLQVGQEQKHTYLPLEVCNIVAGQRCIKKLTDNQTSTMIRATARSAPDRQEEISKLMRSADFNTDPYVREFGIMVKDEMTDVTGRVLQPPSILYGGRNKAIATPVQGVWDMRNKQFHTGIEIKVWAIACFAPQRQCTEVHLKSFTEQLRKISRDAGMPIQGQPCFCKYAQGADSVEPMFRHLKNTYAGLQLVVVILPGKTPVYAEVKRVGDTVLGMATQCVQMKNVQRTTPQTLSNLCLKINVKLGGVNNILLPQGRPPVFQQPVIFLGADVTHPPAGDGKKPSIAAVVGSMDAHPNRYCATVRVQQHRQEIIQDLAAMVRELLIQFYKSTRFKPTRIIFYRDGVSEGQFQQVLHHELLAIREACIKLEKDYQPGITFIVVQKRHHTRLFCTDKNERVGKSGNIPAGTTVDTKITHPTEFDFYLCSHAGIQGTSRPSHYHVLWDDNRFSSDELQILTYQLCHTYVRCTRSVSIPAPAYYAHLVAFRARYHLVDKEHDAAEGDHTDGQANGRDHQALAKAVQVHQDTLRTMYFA
Chain of AGO2 L192P (Q9UKV8 whole entry L192P/S387D/S824A/S828D/S831D/S834A): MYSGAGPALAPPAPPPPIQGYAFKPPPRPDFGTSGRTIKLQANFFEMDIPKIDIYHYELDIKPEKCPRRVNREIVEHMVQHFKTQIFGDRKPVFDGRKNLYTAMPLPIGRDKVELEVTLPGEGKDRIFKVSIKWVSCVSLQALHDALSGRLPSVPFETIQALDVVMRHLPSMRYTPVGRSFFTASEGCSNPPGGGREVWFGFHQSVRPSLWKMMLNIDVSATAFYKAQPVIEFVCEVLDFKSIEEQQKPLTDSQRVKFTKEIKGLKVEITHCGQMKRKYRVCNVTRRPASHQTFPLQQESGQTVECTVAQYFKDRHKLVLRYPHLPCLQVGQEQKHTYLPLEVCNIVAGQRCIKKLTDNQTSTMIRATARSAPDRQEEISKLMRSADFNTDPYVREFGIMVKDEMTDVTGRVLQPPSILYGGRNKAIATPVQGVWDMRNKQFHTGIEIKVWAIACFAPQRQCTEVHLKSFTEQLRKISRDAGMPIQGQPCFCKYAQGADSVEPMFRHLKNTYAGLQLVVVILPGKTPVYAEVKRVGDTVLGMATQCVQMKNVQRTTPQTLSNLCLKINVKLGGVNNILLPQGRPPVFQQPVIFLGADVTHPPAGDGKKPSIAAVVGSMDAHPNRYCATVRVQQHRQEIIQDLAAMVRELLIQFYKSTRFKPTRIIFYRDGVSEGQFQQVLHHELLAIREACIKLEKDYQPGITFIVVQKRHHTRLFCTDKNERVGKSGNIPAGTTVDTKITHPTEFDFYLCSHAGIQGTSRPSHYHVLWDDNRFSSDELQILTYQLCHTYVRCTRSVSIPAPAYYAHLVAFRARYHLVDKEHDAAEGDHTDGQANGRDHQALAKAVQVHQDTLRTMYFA
Chain of AGO2 T357M (Q9UKV8 whole entry T357M/S387D/S824A/S828D/S831D/S834A): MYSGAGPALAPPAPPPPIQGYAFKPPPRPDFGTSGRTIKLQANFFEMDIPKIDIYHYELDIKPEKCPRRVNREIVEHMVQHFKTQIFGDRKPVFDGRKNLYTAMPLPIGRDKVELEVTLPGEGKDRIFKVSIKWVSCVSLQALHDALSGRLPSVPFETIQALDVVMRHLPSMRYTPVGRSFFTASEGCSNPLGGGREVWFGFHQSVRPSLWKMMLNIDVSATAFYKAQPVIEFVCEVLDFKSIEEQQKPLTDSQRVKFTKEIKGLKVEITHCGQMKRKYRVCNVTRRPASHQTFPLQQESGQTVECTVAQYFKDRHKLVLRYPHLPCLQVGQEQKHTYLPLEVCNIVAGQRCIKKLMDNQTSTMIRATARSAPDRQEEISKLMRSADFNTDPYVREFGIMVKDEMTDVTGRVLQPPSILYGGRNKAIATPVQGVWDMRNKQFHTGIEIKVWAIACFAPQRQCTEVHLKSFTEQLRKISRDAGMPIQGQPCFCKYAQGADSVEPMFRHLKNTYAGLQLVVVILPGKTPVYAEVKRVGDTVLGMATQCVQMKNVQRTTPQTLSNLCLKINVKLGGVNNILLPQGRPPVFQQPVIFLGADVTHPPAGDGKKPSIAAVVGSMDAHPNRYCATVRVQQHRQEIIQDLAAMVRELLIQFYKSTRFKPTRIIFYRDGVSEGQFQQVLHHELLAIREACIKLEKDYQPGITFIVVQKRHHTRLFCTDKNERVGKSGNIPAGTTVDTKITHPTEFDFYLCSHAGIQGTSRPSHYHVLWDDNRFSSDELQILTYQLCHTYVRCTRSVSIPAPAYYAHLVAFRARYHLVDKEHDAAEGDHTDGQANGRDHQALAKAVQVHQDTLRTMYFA
Chain of AGO2 F182del (Q9UKV8 other isoform, or with tags, fused parts or gaps S387D;S824A;S828D;S831D;S834A;del182-182): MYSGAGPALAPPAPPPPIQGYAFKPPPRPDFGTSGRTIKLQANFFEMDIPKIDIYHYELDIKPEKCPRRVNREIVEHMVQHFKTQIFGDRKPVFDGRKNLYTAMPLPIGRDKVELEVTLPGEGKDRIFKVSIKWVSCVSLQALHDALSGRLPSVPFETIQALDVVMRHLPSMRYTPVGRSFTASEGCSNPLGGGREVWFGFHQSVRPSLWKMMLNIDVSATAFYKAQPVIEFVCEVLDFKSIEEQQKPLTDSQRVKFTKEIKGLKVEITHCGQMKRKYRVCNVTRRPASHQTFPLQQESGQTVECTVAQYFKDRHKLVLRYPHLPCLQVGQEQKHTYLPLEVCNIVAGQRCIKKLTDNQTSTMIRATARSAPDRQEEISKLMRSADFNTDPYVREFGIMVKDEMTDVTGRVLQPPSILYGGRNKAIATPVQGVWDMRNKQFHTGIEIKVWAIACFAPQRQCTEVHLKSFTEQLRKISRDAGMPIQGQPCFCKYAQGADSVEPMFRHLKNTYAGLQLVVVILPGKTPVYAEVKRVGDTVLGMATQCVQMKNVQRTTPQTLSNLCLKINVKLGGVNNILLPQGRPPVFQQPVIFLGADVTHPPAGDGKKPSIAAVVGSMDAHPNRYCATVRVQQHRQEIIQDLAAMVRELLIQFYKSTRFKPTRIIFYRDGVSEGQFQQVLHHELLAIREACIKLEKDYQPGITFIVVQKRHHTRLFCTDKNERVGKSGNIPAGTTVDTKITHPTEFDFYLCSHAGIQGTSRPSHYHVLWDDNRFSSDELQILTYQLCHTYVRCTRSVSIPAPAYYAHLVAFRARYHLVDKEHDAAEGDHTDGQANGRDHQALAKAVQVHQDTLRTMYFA

One test deals with AGO2 WT (phosphosite mutant background) (Homo sapiens, UniProt Q9UKV8 1-859, S387D;S824A;S828D;S831D;S834A). Nature of the test: RNA Bind-n-Seq (nitrocellulose filter binding and sequencing); miR-122 guide loaded in AGO2; 60 min incubation; 30 mM Tris pH 8.0, 100 mM potassium acetate, 2 mM magnesium acetate, 0.5 mM TCEP, 0.005% NP-40, 0.01 mg/ml yeast tRNA; 3 nM AGO2-miR-122, 100 nM RNA library; 60; high values mean tight binding. The following applies: protein: recombinant; tags: His6 (N-terminal, pFastBac HTA). Summed up:
(§1)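 His-tagged AGO2 was expressed in Sf9 insect cells by baculovirus, loaded with a synthetic guide RNA, and purified by Ni-NTA and a biotinylated capture oligo. Bound RNA was extracted, reverse-transcribed, barcode-amplified and Illumina-sequenced. Fold enrichment is each sequence's read fraction divided by its input-library read fraction.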
Regarding B1, the binding signal was 0.127 fold enrichment over input.
On the same count and under the same terms, the same measure for B2: 1.63 fold enrichment over input.
Regarding B3, the binding signal was 0.121 fold enrichment over input.
Consider B4, for which the binding signal is 0.132 fold enrichment over input.
In the case of B5, the binding signal was 0.125 fold enrichment over input.
The same measure, in the same setting: the result for B6 reads 0.126 fold enrichment over input.
For B7, the binding signal was 0.127 fold enrichment over input.
Same read-out and setting: the same measure for B8: 0.142 fold enrichment over input; for B9: 0.129 fold enrichment over input.
Same read-out and setting: the result for B10 reads 1.39 fold enrichment over input.
B11: the binding signal is 0.164 fold enrichment over input.
For the molecule B12, the binding signal is 0.152 fold enrichment over input.
B13: the binding signal was 0.149 fold enrichment over input.
Regarding B14, the binding signal was 0.125 fold enrichment over input.
Consider B15, for which the binding signal is 0.122 fold enrichment over input.
In the case of B16, the binding signal is 0.126 fold enrichment over input.
As to B17, the binding signal was 0.131 fold enrichment over input.
B18: the binding signal is 0.137 fold enrichment over input.
Same read-out and setting: the result for B19 reads 0.125 fold enrichment over input.

Another test deals with AGO2 L192P (Homo sapiens, UniProt Q9UKV8 1-859, L192P;S387D;S824A;S828D;S831D;S834A). The description is as above. The following applies: protein: recombinant; tags: His6 (N-terminal, pFastBac HTA). Summed up:
as §1
For B1, the binding signal was 0.569 fold enrichment over input.
On to B2, for which the binding signal was 3.25 fold enrichment over input.
In the case of B3, the binding signal is 0.564 fold enrichment over input.
For B4, the binding signal was 0.59 fold enrichment over input.
As for B5, the binding signal was 0.479 fold enrichment over input.
Still for that read-out and setting: the same measure for B6: 0.51 fold enrichment over input.
In the case of B7, the binding signal was 0.455 fold enrichment over input.
As for B8, the binding signal is 0.569 fold enrichment over input.
Same read-out and setting: the result for B9 reads 0.455 fold enrichment over input; that for B10, 3.09 fold enrichment over input; that for B11, 0.755 fold enrichment over input.
Regarding B12, the binding signal was 0.517 fold enrichment over input.
Same read-out and setting: the result for B13 reads 0.573 fold enrichment over input.
Take B14: the binding signal was 0.513 fold enrichment over input.
For B15, the binding signal is 0.534 fold enrichment over input.
On to B16, for which the binding signal is 0.555 fold enrichment over input.
Turning to B17, the binding signal was 0.523 fold enrichment over input.
On to B18, for which the binding signal is 0.603 fold enrichment over input.
Consider B19, for which the binding signal was 0.5 fold enrichment over input.

For a further test, the target named is AGO2 A367P (Homo sapiens, UniProt Q9UKV8 1-859, A367P;S387D;S824A;S828D;S831D;S834A). The description is as above. The following applies: protein: recombinant; tags: His6 (N-terminal, pFastBac HTA). Summed up: as §1
Chain of AGO2 A367P (Q9UKV8 whole entry A367P/S387D/S824A/S828D/S831D/S834A): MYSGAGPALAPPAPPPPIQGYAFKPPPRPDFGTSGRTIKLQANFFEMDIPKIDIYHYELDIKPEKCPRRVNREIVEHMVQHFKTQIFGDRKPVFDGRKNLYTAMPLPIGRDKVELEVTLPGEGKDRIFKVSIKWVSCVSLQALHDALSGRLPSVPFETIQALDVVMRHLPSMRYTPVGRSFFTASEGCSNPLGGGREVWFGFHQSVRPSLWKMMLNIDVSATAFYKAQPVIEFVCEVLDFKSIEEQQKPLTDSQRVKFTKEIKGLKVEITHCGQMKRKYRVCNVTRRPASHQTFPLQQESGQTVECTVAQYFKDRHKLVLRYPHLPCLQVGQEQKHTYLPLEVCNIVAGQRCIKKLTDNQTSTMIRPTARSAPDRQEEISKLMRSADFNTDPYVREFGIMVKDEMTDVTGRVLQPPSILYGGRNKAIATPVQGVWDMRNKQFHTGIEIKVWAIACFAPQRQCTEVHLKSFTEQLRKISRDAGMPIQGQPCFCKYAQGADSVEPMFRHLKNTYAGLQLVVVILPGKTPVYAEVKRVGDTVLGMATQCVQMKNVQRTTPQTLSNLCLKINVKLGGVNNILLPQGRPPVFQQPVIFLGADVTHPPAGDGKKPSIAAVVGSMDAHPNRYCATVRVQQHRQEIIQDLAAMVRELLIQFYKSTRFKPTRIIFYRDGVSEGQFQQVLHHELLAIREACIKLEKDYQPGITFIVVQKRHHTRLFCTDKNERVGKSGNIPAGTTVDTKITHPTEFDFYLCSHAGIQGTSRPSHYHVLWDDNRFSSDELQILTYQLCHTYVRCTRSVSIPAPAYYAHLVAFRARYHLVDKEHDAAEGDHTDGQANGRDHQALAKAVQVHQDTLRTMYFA
As to B1, the binding signal was 0.255 fold enrichment over input.
Still for that read-out and setting: the same measure for B2: 2.69 fold enrichment over input; for B3: 0.22 fold enrichment over input.
The same measure, in the same setting: the same measure for B4: 0.307 fold enrichment over input.
With B5, the binding signal was 0.249 fold enrichment over input.
Still for that read-out and setting: the result for B6 reads 0.215 fold enrichment over input; that for B7, 0.192 fold enrichment over input; that for B8, 0.399 fold enrichment over input.
Take B9: the binding signal is 0.21 fold enrichment over input.
In the case of B10, the binding signal was 4.35 fold enrichment over input.
Take B11: the binding signal was 0.475 fold enrichment over input.
For B12, the binding signal was 0.259 fold enrichment over input.
On the same count and under the same terms, the same measure for B13: 0.44 fold enrichment over input; for B14: 0.227 fold enrichment over input.
As for B15, the binding signal is 0.209 fold enrichment over input.
For the molecule B16, the binding signal was 0.217 fold enrichment over input.
Regarding B17, the binding signal was 0.233 fold enrichment over input.
As to B18, the binding signal is 0.333 fold enrichment over input.
For B19, the binding signal was 0.194 fold enrichment over input.

A further test has as its target AGO2 T357M (Homo sapiens, UniProt Q9UKV8 1-859, T357M;S387D;S824A;S828D;S831D;S834A). Described as above. The following applies: protein: recombinant; tags: His6 (N-terminal, pFastBac HTA). The gist of the method: as §1
B1: the binding signal is 0.637 fold enrichment over input.
Regarding B2, the binding signal is 1.03 fold enrichment over input.
In the case of B3, the binding signal was 0.646 fold enrichment over input.
With B4, the binding signal is 0.657 fold enrichment over input.
For the molecule B5, the binding signal was 0.602 fold enrichment over input.
As for B6, the binding signal was 0.751 fold enrichment over input.
For the molecule B7, the binding signal is 0.624 fold enrichment over input.
As to B8, the binding signal is 0.646 fold enrichment over input.
On to B9, for which the binding signal is 0.634 fold enrichment over input.
On to B10, for which the binding signal was 0.905 fold enrichment over input.
For B11, the binding signal was 0.721 fold enrichment over input.
The same measure, in the same setting: the same measure for B12: 0.517 fold enrichment over input; for B13: 0.601 fold enrichment over input.
As for B14, the binding signal is 0.632 fold enrichment over input.
Regarding B15, the binding signal is 0.598 fold enrichment over input.
Consider B16, for which the binding signal is 0.801 fold enrichment over input.
As to B17, the binding signal is 0.741 fold enrichment over input.
B18: the binding signal is 0.66 fold enrichment over input.
In the case of B19, the binding signal is 0.763 fold enrichment over input.

A further test concerns the target AGO2 F182del (Homo sapiens, UniProt Q9UKV8 1-859, S387D;S824A;S828D;S831D;S834A;del182-182). Described as above. The following applies: protein: recombinant; tags: His6 (N-terminal, pFastBac HTA). Summed up:
as §1
As for B1, the binding signal is 0.446 fold enrichment over input.
For the molecule B2, the binding signal was 6.7 fold enrichment over input.
Still for that read-out and setting: the same measure for B3: 0.372 fold enrichment over input.
For the molecule B4, the binding signal is 0.717 fold enrichment over input.
With B5, the binding signal was 0.268 fold enrichment over input.
Regarding B6, the binding signal is 0.169 fold enrichment over input.
The same measure, in the same setting: the same measure for B8: 0.57 fold enrichment over input; for B9: 0.203 fold enrichment over input.
For the molecule B10, the binding signal was 7.66 fold enrichment over input.
As for B11, the binding signal was 1.89 fold enrichment over input.
On the same count and under the same terms, the same measure for B12: 0.82 fold enrichment over input; for B13: 1.57 fold enrichment over input.
B14: the binding signal is 0.326 fold enrichment over input.
For the molecule B15, the binding signal was 0.359 fold enrichment over input.
Turning to B17, the binding signal is 0.304 fold enrichment over input.
On the same count and under the same terms, the same measure for B18: 0.976 fold enrichment over input.
